Only some compounds are listed: those with a hit (about 12% of all), similar ones and a draw of the others.
PI5P4K alpha inh: PI5P4K alpha (human) kinase inhibition | hit rate 1.2% among 330,000 | AID 652105 | P48426 | max response, % | PI5P4Kalpha enzyme, ADP-Glo luminescence, 60 min; active compounds read low; active = max response of -50% or lower; inconclusive = between -30% and -50%; inactive = -30% or higher; also: value at the top dose of about 77 µM; % is scaled to controls: 0 for no effect and ±100 for the full control effect
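Controls without substrate or without enzyme flank wells where PI5P4Kalpha converts substrate using 5 microM ATP (final). Incubation lasts 60 minutes at room temperature; ADP formed is read by ADP-Glo luminescence.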
PLK1 PBD block: inhibitors of human PLK1 polo-box domain binding; P53350; Plk1 PBD binding of FITC phosphopeptide, fluorescence polarization; Potency, µM, without a hit: max response, negative = inhibition, usual class: inhibitors; hit rate 2.8% among 360,000; also: potency is read from the fitted curve at half-maximal effect; series mostly up to about 57 µM; % is scaled to controls: 0 for no effect and ±100 for the full control effect; nearly all actives have a fitted effect of over 65% in size
Target sequence (P53350 whole entry, looked up, the tested form may be a part): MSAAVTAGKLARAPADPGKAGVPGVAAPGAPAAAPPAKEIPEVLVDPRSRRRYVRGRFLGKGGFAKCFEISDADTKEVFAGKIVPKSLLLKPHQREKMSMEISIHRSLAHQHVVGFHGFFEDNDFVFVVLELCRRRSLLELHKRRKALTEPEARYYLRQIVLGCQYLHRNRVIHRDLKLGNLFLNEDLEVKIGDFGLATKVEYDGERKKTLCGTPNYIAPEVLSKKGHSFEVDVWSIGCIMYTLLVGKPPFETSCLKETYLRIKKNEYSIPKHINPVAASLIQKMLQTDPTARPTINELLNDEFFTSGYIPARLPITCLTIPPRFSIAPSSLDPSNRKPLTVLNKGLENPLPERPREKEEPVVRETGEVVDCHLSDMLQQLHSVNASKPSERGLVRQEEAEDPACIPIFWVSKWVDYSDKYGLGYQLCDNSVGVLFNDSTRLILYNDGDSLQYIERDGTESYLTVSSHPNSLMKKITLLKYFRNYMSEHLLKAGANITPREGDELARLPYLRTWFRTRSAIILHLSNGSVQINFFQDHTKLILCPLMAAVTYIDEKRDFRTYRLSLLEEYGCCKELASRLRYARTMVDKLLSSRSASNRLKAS
BAZ2B block: inhibitors of human BAZ2B bromodomain; AlphaScreen BAZ2B-H3K14Ac peptide displacement; hit rate 4.4% among 360,000; Potency, µM (series often up to 114 µM), for inactives: at the highest dose activity change, negative = inhibition, most hits filed as inhibitors; also: potency is read from the fitted curve at half-maximal effect; % is scaled to controls: 0 for no effect and ±100 for the full control effect; nearly all actives have a fitted effect of over 60% in size
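Inhibition is scored as reduced AlphaScreen emission. The BAZ2B/b-H3(5-23)K14Ac complex (50 nM each) in PBS pH 7.4, 0.01% Tween-20 meets compound (up to 110 uM) for 30 min at RT before bead addition.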
JMJD2A Tudor: inhibitors of human JMJD2A Tudor domain; O75164; AlphaScreen JMJD2A-Tudor / H3K4me3 peptide binding; Potency, µM (doses to about 114 µM), inactives show at the highest dose activity change, negative = inhibition, usual class: inhibitors; hit rate 4.4% among 390,000; also: potency is read from the fitted curve at half-maximal effect; % is scaled to controls: 0 for no effect and ±100 for the full control effect; nearly all actives have a fitted effect of over 50% in size
G9a inh: inhibitors of human histone lysine methyltransferase G9a; AID 504332; hit rate 8.8% among 350,000; G9a H3K9 monomethylation, AlphaScreen, 2 h; Potency, µM (highest dose often 102 µM), inactives show at the highest dose activity, negative = inhibition, most hits filed as inhibitors; also: potency is read from the fitted curve at half-maximal effect; % is scaled to controls: 0 for no effect and ±100 for the full control effect; nearly all actives have a fitted effect of over 75% in size
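Quantitative HTS format: methyltransferase activity on a biotin-tagged H3K9 peptide is measured by AlphaScreen, using a rabbit anti-monomethyl-H3K9 antibody with streptavidin donor and anti-IgG acceptor beads. Final levels are 20 nM enzyme, 500 nM peptide, 20 uM SAM; 2 h RT.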
HP1b chromo inh: HP1-beta chromodomain-methylated histone interaction inhibition | P83916 | Potency, µM (titrated, usually from 114 µM), for the others: top-dose activity change, negative = inhibition, most hits filed as inhibitors | hit rate 0.56% among 390,000 | AlphaScreen HP1-beta / biotin-H3K9me3 peptide binding; also: potency is read from the fitted curve at half-maximal effect; nearly all actives have a fitted effect of over 70% in size
Target sequence (P83916 whole entry, looked up): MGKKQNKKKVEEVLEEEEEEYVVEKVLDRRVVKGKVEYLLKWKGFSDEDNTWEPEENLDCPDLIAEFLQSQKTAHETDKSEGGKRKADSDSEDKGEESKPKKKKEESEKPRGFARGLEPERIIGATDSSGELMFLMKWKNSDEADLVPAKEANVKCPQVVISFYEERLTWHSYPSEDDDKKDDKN
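Compound inhibition of the preformed complex between 50 nM HP1-beta and 50 nM biotinylated H3K9me3 peptide was read by AlphaScreen. Buffer was PBS pH 7.4 with 0.01% Tween-20. Incubations ran 30 min at room temperature, with 10 ug/mL donor/acceptor beads.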
* = called active by the depositor; [ ] = dose if it differs, or a comment. Unless noted, calls follow the shape of the dose curve; as a rule, active = well fitted curve in the direction sought with a large enough effect; inconclusive = small, poorly fitted or top-dose-only effect, or another doubt; inactive = no such curve, though single readings can be large; an effect the other way counts as inactive or inconclusive.

What do the screens show for `CCc1nc2ccc(C(=O)NCCCN3CCCC3=O)cn2c1N(C)C(=O)Nc1ccccc1OC`?
PI5P4K alpha inh: -0.4; PLK1 PBD block: 3.4%

How did O=C(Oc1cccc2cccnc12)c1ccc(N2C(=O)C3C4CCC(C4)C3C2=O)cc1 (stereo not drawn) do in these assays?
PI5P4K alpha inh: -4.2; PLK1 PBD block: -5.8%; BAZ2B block: 50.1µM*; JMJD2A Tudor: inconclusive; G9a inh: -6.0%; HP1b chromo inh: 16.5%

What do the screens show for `CN1C(=O)c2oc3ccccc3c(=O)c2C1c1ccncc1` (stereo not drawn)?
PI5P4K alpha inh: 0.1; PLK1 PBD block: 26.7µM*; BAZ2B block: -22.9%; JMJD2A Tudor: 56.2µM*; G9a inh: 8.91µM*; HP1b chromo inh: 9.7%

What do the screens show for `O=[N+]([O-])c1ccc(-n2cccc2/C=N/Nc2nc(N3CCCCC3)nc(N3CCCCC3)n2)cc1`?
BAZ2B block: -24.4%; G9a inh: 25.1%

What do the screens show for `CCOC(=O)CN1C(=O)S/C(=C\c2ccc(-c3ccc(C(=O)O)c(Cl)c3)o2)C1=O`?
PI5P4K alpha inh: inconclusive; PLK1 PBD block: -22.8%; BAZ2B block: inconclusive; JMJD2A Tudor: 79.4µM*; G9a inh: 50.1µM*; HP1b chromo inh: -12.6%

What do the screens show for `COc1ccc(-c2nc3c(c(SCC(=O)Nc4ccccc4OC)n2)Cc2cccc(C)c2O3)cc1`?
BAZ2B block: -12.0%; JMJD2A Tudor: -14.6%; G9a inh: 0.8%[59 µM]; HP1b chromo inh: 40.9%

Results for Cc1cccc(-c2nc(C#N)c(NCc3ccco3)o2)c1 ?
PI5P4K alpha inh: 1.9; PLK1 PBD block: -0.7%; BAZ2B block: 50.1µM*; JMJD2A Tudor: -22.1%; G9a inh: 44.7µM*; HP1b chromo inh: 13.2%

What do the screens show for `CC(C)c1ccc(S(=O)(=O)Nc2ccc(N3CCOCC3)cc2)cc1`?
PI5P4K alpha inh: 5.5; PLK1 PBD block: 0.5%; BAZ2B block: 44.7µM*; JMJD2A Tudor: -31.6%; G9a inh: inconclusive; HP1b chromo inh: -1.3%

How did CC(C)CCn1c(SCC(=O)Nc2ccccc2C(F)(F)F)nc2nccnc2c1=O do in these assays?
PI5P4K alpha inh: 10.8; PLK1 PBD block: -19.8%; BAZ2B block: 79.4µM*; JMJD2A Tudor: -26.7%; G9a inh: 6.31µM*; HP1b chromo inh: 12.3%

Results for CC1(C)NC(=O)N(CC(O)COc2ccccc2-c2ccccc2)C1=O (stereo not drawn) ?
PI5P4K alpha inh: 0.4; PLK1 PBD block: -3.4%; BAZ2B block: 10.4%; JMJD2A Tudor: 5.0%; G9a inh: 15.2%; HP1b chromo inh: 28.2%

What do the screens show for `N#Cc1ccc(OCC(=O)Nc2cc(S(=O)(=O)N3CCOCC3)ccc2N2CCCC2)cc1`?
PI5P4K alpha inh: -2.9; PLK1 PBD block: -2.3%; JMJD2A Tudor: -8.1%; HP1b chromo inh: 34.2%

What do the screens show for `Cc1ccccc1-c1cc(C(=O)Nc2sc(C)c(C)c2C(N)=O)c2ccccc2n1`?
PI5P4K alpha inh: inconclusive; PLK1 PBD block: 26.7µM*; BAZ2B block: inconclusive; JMJD2A Tudor: inconclusive; G9a inh: inconclusive; HP1b chromo inh: inconclusive

What do the screens show for `CCCCN1C(=O)C(CC(=O)NC2CCCCC2)CC(C(=O)N(C(C)C)C(C)C)=C1C` (stereo not drawn)?
PI5P4K alpha inh: 6.3; PLK1 PBD block: 7.1%

What do the screens show for `Cc1ccccc1C(=O)Nc1nnc(S(=O)(=O)N2CCCCC2)s1`?
PI5P4K alpha inh: -12.7; PLK1 PBD block: -9.2%; BAZ2B block: -2.6%; JMJD2A Tudor: -2.1%; G9a inh: -24.5%; HP1b chromo inh: 44.0%

Results for COc1ccc2c(c1)O/C(=C\c1ccccc1C)C2=O ?
PI5P4K alpha inh: 2.6; PLK1 PBD block: -1.9%; BAZ2B block: 15.3%; JMJD2A Tudor: 14.4%; G9a inh: 29.3%; HP1b chromo inh: 63.4%

Results for CC1CCCC(C)N1C(=C(Cl)Cl)C(=C1SCCS1)[N+](=O)[O-] (stereo not drawn) ?
PI5P4K alpha inh: 2.1; PLK1 PBD block: -11.9%; BAZ2B block: 17.8µM*; JMJD2A Tudor: -18.8%[11.4 µM]; G9a inh: 35.5µM*; HP1b chromo inh: inconclusive

How did CC(=O)CC(=O)Nc1ccc(Nc2ccccc2)cc1 do in these assays?
PI5P4K alpha inh: -10.9; PLK1 PBD block: -1.7%; BAZ2B block: inconclusive; JMJD2A Tudor: -24.1%; G9a inh: 70.8µM*; HP1b chromo inh: 7.6%

What do the screens show for `Cc1ccccc1N(C(=O)c1csnn1)C(C(=O)NC(C)(C)C)c1cccs1` (stereo not drawn)?
PI5P4K alpha inh: inconclusive; PLK1 PBD block: 8.44µM*; BAZ2B block: -26.8%; JMJD2A Tudor: 10µM*; G9a inh: -30.2%; HP1b chromo inh: inconclusive

How did CC(C)CNC(=O)COC(=O)c1c2c(nc3ccccc13)/C(=C\c1cccs1)CC2 do in these assays?
PI5P4K alpha inh: -27.6; PLK1 PBD block: -2.8%; JMJD2A Tudor: 39.7%; HP1b chromo inh: 111.6%

How did CCOC(=O)c1sc(NC(=O)c2cc(-c3ccccc3C)nc3ccccc23)c(C#N)c1C do in these assays?
PI5P4K alpha inh: -19.2; PLK1 PBD block: 5.32µM*; BAZ2B block: -7.0%; JMJD2A Tudor: -33.6%[11.4 µM]; G9a inh: 1.58µM*; HP1b chromo inh: 6.31µM*

Results for Cn1c(COc2ccccc2)nnc1SCC(=O)Nc1nnc(C2CC2)s1 ?
PI5P4K alpha inh: -12.8; PLK1 PBD block: 29.9µM*; JMJD2A Tudor: inconclusive; HP1b chromo inh: -21.6%[57 µM]

What do the screens show for `CCOC(=O)C1CCCN(C(=O)c2c(C)nn(-c3ccc(F)cc3)c2-n2cccc2)C1` (stereo not drawn)?
BAZ2B block: -29.1%; JMJD2A Tudor: -4.5%; G9a inh: 6.9%[59 µM]; HP1b chromo inh: 41.2%

What do the screens show for `O=C(COC(=O)/C=C/c1ccco1)NCc1ccc(Cl)cc1Cl`?
PI5P4K alpha inh: -5.5; PLK1 PBD block: -6.1%; JMJD2A Tudor: -8.5%; HP1b chromo inh: 17.6%

What do the screens show for `COc1cc(/C=C/C(=O)O)ccc1O`?
PI5P4K alpha inh: 3.0; PLK1 PBD block: -5.1%; JMJD2A Tudor: -8.8%; G9a inh: -39.1%[2.33 µM]; HP1b chromo inh: 28.2%

How did CCOC(=O)C1CCN(C(=O)Cn2ncc3c4ccccc4n(Cc4ccc(F)cc4)c3c2=O)CC1 do in these assays?
BAZ2B block: -5.0%; JMJD2A Tudor: -8.4%; G9a inh: 6.0%[59 µM]; HP1b chromo inh: 23.2%

What do the screens show for `CCCNC(=O)CN1CCN(c2ncc(NC(=O)c3ccc(Cl)cc3)cc2C(=O)O)CC1`?
BAZ2B block: 50.1µM*; JMJD2A Tudor: 70.8µM*; G9a inh: inconclusive; HP1b chromo inh: -23.1%

What do the screens show for `COc1cc(/C=C/C(C)=NNc2ccccc2)ccc1O`?
PI5P4K alpha inh: -2.5; PLK1 PBD block: -22.7%; JMJD2A Tudor: 50.1µM*; HP1b chromo inh: inconclusive

Source: PubChem BioAssay
